This note sets out measurements from PubChem BioAssay (EPA / NIEHS).

Some structures have more than one record in an assay (separate samples or runs), and their calls can disagree. Activity calls are given as the source filed them. The calls were made as follows: active = hit-call score of the fitted dose curve at least 0.9, where 1 is the maximum; inactive = score below 0.9.

Read-out in the assay: Collagen III, COL3A1 (gene 1281)
Nature of the assay: BSK_hDFCGF_CollagenIII: BioMAP Diversity Plus: hDFCGF Assay for Collagen III Biomarker Activity (AID 2283056). The note with it: primary human foreskin fibroblasts; actives raise or lower the signal. The method, then: BSK_hDFCGF is a cell-based, multiplexed-readout assay that uses foreskin fibroblast, a human skin primary cell, with measurements taken at 24 hours after chemical dosing in a 96-well plate.BSK_hDFCGF_CollagenIII is an assay component measured in the BSK_hDFCGF assay. It measures Collagen antibody related to regulation of gene expression using ELISA technology.Data from the assay component BSK_hDFCGF_CollagenIII was analyzed into 1 assay endpoint. This assay endpoint, BSK_hDFCGF_CollagenIII, was analyzed with bidirectional fitting relative to DMSO as the negative control and baseline of activity. Using a type of binding reporter, gain or loss-of-signal activity can be used to understand changes in the signaling as they relate to the gene COL3A1. Furthermore, this assay endpoint can be referred to as a primary readout, because this assay has produced multiple assay endpoints where this one serves a signaling function. To generalize the intended target to other relatable targets, this assay endpoint is annotated to the cell adhesion molecules intended target family, where the subfamily is collagen.
The levels of cell surface (or secreted, indicated by the prefix "s") biomarker endpoints were measured by ELISA. Overt cytotoxicity to cells in confluent adherent cultures (all systems other than the BT system) was assessed by measuring total protein levels using sulforhodamine B (SRB) staining in parallel cultures at the time of biomarker measurements, indicated as SRB endpoints. For proliferation assays for adherent cell types, individual cell types are cultured at sub-confluence and relative cell numbers quantified by SRB staining at time points optimized for each system (48 h: 3C and CASM3C systems; 72 h: BT and HDF3CGF systems; 96 h: SAg system). SRB was performed by staining cells with 0.1% SRB after fixation with 10% TCA and reading wells at 560 nm.Viability and proliferation of PBMC (T cells) was quantified by Alamar Blue reduction for the SAg and BT systems. For PBMC viability (referred to as PBMC Cytotoxicity within the assay endpoint names), cells were plated (75,000/well in a 96-well plate) and then chemical samples added for 1 h before addition of activators, SEB and TSST-1 (20 ng/mL final concentration each). Cells were incubated for 90 h. Then, Alamar Blue (20 uL/well) (Invitrogen, Cat DAL1100) was added for 6 h, and the plates were read with a fluorescence microplate reader at 546/580 nm (excitation/emission). For PBMC proliferation, cells were plated and activated as above but incubated for only 16 h prior to addition of Alamar Blue. Plates were read after 6 h.
With `O=c1oc2ccccc2c(O)c1C(CC(O)c1ccc(-c2ccc(Br)cc2)cc1)c1ccccc1` (stereo not given), the AC50 is 0.632 µM (active). On to `OC(Cc1ccccc1Cl)(Cn1cncn1)C1(Cl)CC1` (stereo not given), for which the result was inactive. For the compound `N#CCCC(Br)(C#N)CBr` (stereo not given), the concentration at half-maximal activity (AC50) is 17 µM (active). Same read-out and setting: to `O=S(=O)(c1ccc(Cl)cc1)c1cc(Cl)c(Cl)cc1Cl` belongs 3.97 µM (active); to `CN(C)C(=S)S`, 3.97 µM (active). Turning to `c1ccc2sc(SNC3CCCCC3)nc2c1`, the result was inactive.

Take `Cc1c([N+](=O)[O-])c(C)c([N+](=O)[O-])c(C(C)(C)C)c1[N+](=O)[O-]`: the outcome was inactive. For `Cc1cccc(OP(=O)(Oc2cccc(C)c2)Oc2cccc(C)c2)c1`, the outcome was inactive. In the case of `O=C(N[C@H]1CN2CCC1CC2)c1ccc2c(c1)OCCO2`, the result was inactive. The same measure, in the same setting: to `C=CC(Cl)CCl` (stereo not given) belongs “inactive”.

In the case of `CCCCCCCCCCCCc1cccc(S(=O)(=O)O)c1`, the AC50 is 16.2 µM (active).

On to `O=[N+]([O-])c1ccc(Nc2ccccc2)cc1`, for which the outcome was inactive. For `O=C(CCl)NCO`, the result was inactive. Still for that read-out and setting: to `CC(C)(C)c1cc([N+](=O)[O-])cc(C(C)(C)C)c1O` belongs “inactive”. Take `CC(C)(C)c1ccccc1O`: the result was inactive. Regarding `Cc1ccc(OP(=O)(Oc2ccc(C)cc2C)Oc2ccc(C)cc2C)c(C)c1`, the outcome was inactive. Same read-out and setting: to `Cc1cc(C)cc(C)c1` belongs “inactive”. Regarding `CCOC(=O)CCN(SN(C)C(=O)Oc1cccc2c1OC(C)(C)C2)C(C)C`, the half-maximal activity concentration (AC50) was 4.31 µM (active).

For `O=C(Cc1ccccc1)OCCc1ccccc1`, the outcome was inactive.

`c1ccc(-c2cccc(-c3ccccc3)c2)cc1`: the AC50 is 11.7 µM (active).

`Nc1ccc(N)cc1`: the result was inactive.

On to `Cc1ccc2nc3sc(=O)sc3nc2c1`, for which the result was inactive. Take `CCOP(=O)(OCC)SCCSCC`: the result was inactive. On to `CCOP(=S)(OCC)SCS(=O)(=O)C(C)(C)C`, for which the outcome was inactive. Turning to `Oc1c(Br)cc(Br)cc1Br`, the AC50 was 12.1 µM (active). For `O=[N+]([O-])c1cccc2ccccc12`, the result was inactive.

On to `CCCCN(CCCC)C(=S)[S-].CCCCN(CCCC)C(=S)[S-].[Ni+2]`, for which the outcome was inactive. Take `CC(C)=CC1C(C(=O)OCc2cccc(Oc3ccccc3)c2)C1(C)C` (stereo not given): the concentration at half-maximal activity (AC50) is 7.5 µM (active). On the same count and under the same terms, to `[Cl][Sn]([c]1ccccc1)([c]1ccccc1)[c]1ccccc1` belongs 0.5 µM (active). For the compound `CC(C=O)Cc1ccc2c(c1)OCO2` (stereo not given), the result was inactive. Turning to `Oc1ccc(Cc2ccc(O)cc2)cc1`, the outcome was inactive.

Take `CCOP(=O)(OCC)OC(=CCl)c1ccc(Cl)cc1Cl`: the AC50 was 25.6 µM (active). Turning to `CCCCOC(=O)COC(=O)c1ccccc1C(=O)OCCCC`, the result was inactive. `CC(C)(COCC1CO1)COCC1CO1` (stereo not given): the outcome was inactive. Consider `CC1(C)[C@H](C(=O)O[C@H](C#N)c2cccc(Oc3ccccc3)c2)[C@@H]1/C=C(\Cl)C(F)(F)F`, for which the AC50 was 9.08 µM (active) and the result was inactive. For `Oc1cccc(-c2ccccc2)c1`, the concentration at half-maximal activity (AC50) was 30 µM (active). In the case of `Clc1cccc(Cl)c1Cl`, the result was inactive.

Consider `OCCCCO`, for which the outcome was inactive. Regarding `N#Cc1cccnc1`, the result was inactive.

One may read the AC50 as the midpoint of the concentration-response curve, whichever way the signal moves.
